Results on ten targets are retold here after the supplement of paper PMC10849652.

Experiment in all cases: log2 fold change, soluble protein after heating vs DMSO (PISA); higher = thermal stabilisation; K562 lysate, 10 uM; active = over 0.2 and 3.5 SD of the protein, either way, in both replicates (recomputed)
Compound in one test: Cc1cn(-c2cc(NC(=O)c3ccc(C)c(Nc4nccc(-c5cccnc5)n4)c3)cc(C(F)(F)F)c2)cn1 [nilotinib]
A digest of the protocol:
(§1)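 To prepare the extract, K562 pellets were dounce-homogenised in PBS pH 7.4 with 1 mM MgCl2, giving crude material at 1 mg/mL protein. This was treated with 10 μM compound for 30 min, then heated in aliquots for 3 min over 48°C-58°C before pooling and addition of NP-40 to 0.5% at 4°C. Centrifugation at 21,000xg for 90 min left soluble protein in the supernatant, which TMTpro 16plex LC-MS/MS quantified with equalised channel sums. Results are log-two fold changes in thermal stability compared with solvent controls, from duplicates.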

Compound in test [1]: Cc1nc(Nc2n[nH]c3c2CN(C(=O)N[C@H](CN(C)C)c2ccccc2)C3(C)C)c2sccc2n1
A digest of the protocol: as §1

Compound in the next test: Cc1nc(Nc2ncc(C(=O)Nc3c(C)cccc3Cl)s2)cc(N2CCN(CCO)CC2)n1 [dasatinib]
A digest of the protocol: as §1

Compound in test [2]: Cc1ncc(-c2ccnc(Nc3ccc(S(C)(=O)=O)cc3)n2)n1C(C)C
A digest of the protocol:
as §1

Compound in test [3]: Cn1cc(-c2ccc3c(c2)CCN3C(=O)Cc2cccc(C(F)(F)F)c2)c2c(N)ncnc21
A digest of the protocol: as §1

Compound in the next test: Cn1cc(CNCC2CCN(c3ncc(C(=O)NO)cn3)CC2)c2ccccc21 [quisinostat]
A digest of the protocol:
as §1

Compound in a further test: Cn1cncc1[C@@](N)(c1ccc(Cl)cc1)c1ccc2c(c1)c(-c1cccc(Cl)c1)cc(=O)n2C [tipifarnib]
A digest of the protocol:
as §1

Compound in test [4]: NC(=O)Nc1cc(-c2cccc(F)c2)sc1C(=O)N[C@H]1CCCNC1
A digest of the protocol:
as §1

Compound in test [5]: NC(=O)c1cnc(N[C@@H]2CCCC[C@@H]2N)nc1Nc1cccc(-n2nccn2)c1
A digest of the protocol:
as §1

Compound in test [6]: NC1(c2ccc(-c3nc4ccn5c(=O)[nH]nc5c4cc3-c3ccccc3)cc2)CCC1
A digest of the protocol: as §1

Compound in test [7]: NCC(=O)Nc1ccc(-n2nc(C(F)(F)F)cc2-c2ccc3c(ccc4ccccc43)c2)cc1
A digest of the protocol:
as §1

Compound in the next test: O=C(CCCCCCC(=O)Nc1ccccc1)NO [vorinostat]
A digest of the protocol:
as §1

Compound in the next test: O=C(O)c1ccc2c(c1)nc(Nc1cccc(Cl)c1)c1ccncc12 [silmitasertib]
A digest of the protocol:
as §1

Compound in test [8]: O=C1NC(=O)C(c2cnc3ccccn23)=C1c1cn2c3c(cc(F)cc13)CN(C(=O)N1CCCCC1)CC2
A digest of the protocol:
as §1

Compound in another test: c1cn2cc(-c3ccc4cn[nH]c4c3)nc(Nc3ccc(N4CCOCC4)cc3)c2n1 [entospletinib]
A digest of the protocol: as §1

Targets with a hit are over-represented here; the source holds about 8,800 in all. About 0.5% of all pairs of compound and target were hits. A number with no mark means an inactive call.

UniProt P10398, sequence (P10398 whole entry, looked up): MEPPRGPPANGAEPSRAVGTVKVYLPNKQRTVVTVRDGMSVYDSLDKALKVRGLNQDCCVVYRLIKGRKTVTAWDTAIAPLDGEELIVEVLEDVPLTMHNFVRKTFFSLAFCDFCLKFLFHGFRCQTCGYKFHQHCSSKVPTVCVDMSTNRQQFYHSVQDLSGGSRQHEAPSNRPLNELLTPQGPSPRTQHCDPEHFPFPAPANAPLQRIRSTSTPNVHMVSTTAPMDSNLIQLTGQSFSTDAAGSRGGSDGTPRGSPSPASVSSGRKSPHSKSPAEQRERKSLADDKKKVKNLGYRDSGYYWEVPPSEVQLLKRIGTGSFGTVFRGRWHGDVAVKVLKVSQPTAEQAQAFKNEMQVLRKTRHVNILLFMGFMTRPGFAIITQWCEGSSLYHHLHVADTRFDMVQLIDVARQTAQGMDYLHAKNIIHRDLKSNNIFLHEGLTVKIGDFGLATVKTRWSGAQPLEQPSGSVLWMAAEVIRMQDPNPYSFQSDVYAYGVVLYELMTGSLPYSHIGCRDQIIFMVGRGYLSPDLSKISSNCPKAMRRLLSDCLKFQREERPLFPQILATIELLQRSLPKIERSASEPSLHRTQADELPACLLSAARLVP
UniProt P35611, sequence (P35611 whole entry, looked up): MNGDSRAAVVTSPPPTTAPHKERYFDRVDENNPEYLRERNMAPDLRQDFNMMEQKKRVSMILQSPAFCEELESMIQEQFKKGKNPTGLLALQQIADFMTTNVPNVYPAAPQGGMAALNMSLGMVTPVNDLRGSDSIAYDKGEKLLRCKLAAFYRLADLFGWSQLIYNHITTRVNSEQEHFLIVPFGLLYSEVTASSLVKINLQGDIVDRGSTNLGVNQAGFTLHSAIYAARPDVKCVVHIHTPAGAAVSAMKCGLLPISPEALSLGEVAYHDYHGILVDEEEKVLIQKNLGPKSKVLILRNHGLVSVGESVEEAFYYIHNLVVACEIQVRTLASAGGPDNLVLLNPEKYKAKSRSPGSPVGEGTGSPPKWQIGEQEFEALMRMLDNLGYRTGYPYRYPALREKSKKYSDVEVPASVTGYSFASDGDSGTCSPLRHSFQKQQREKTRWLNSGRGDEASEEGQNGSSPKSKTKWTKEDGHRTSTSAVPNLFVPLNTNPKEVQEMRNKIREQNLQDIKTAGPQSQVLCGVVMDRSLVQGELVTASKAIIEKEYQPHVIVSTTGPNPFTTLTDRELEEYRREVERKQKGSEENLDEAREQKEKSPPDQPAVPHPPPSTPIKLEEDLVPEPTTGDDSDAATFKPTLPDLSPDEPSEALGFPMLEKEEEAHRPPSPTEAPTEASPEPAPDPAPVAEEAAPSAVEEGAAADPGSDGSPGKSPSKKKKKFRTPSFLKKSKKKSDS
UniProt P42331, sequence (P42331 whole entry, looked up): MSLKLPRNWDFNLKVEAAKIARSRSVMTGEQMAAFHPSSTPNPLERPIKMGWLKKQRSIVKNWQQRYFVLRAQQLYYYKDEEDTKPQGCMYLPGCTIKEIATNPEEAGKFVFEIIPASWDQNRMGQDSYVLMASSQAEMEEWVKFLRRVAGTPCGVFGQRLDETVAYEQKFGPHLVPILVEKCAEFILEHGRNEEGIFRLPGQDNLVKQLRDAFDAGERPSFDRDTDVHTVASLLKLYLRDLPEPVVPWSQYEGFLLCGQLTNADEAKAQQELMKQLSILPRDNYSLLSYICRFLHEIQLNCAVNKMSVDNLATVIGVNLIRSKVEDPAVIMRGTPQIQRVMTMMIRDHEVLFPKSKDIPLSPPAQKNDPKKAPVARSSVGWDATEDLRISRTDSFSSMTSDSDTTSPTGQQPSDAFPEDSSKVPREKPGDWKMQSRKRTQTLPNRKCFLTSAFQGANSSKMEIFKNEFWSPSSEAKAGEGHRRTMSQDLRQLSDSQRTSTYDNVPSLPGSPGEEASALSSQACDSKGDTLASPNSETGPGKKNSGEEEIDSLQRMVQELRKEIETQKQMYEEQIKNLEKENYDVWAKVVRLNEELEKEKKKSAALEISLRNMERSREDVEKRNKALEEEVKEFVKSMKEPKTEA
UniProt P54886, sequence (P54886 whole entry, looked up): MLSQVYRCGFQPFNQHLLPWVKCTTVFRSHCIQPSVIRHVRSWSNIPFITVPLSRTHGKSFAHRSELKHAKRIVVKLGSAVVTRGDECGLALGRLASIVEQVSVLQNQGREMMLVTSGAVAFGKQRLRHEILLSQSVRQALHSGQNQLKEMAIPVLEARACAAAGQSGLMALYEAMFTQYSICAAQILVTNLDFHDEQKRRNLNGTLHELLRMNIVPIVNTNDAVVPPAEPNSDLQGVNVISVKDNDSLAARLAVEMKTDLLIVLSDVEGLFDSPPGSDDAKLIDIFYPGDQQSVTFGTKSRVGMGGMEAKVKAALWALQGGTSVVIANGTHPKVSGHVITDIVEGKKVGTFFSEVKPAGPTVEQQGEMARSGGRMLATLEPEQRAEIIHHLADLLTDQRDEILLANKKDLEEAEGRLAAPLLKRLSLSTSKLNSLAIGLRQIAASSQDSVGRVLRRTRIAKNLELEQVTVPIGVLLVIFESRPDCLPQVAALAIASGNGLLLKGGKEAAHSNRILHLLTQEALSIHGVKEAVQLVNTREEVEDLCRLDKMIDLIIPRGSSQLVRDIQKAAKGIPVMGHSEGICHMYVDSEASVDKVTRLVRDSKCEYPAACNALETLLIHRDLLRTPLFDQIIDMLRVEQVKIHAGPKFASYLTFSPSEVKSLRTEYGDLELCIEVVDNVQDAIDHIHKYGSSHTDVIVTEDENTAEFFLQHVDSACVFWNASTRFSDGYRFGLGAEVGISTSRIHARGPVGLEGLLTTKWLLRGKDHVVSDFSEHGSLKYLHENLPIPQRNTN
UniProt Q9BVK2, sequence (Q9BVK2 whole entry, looked up): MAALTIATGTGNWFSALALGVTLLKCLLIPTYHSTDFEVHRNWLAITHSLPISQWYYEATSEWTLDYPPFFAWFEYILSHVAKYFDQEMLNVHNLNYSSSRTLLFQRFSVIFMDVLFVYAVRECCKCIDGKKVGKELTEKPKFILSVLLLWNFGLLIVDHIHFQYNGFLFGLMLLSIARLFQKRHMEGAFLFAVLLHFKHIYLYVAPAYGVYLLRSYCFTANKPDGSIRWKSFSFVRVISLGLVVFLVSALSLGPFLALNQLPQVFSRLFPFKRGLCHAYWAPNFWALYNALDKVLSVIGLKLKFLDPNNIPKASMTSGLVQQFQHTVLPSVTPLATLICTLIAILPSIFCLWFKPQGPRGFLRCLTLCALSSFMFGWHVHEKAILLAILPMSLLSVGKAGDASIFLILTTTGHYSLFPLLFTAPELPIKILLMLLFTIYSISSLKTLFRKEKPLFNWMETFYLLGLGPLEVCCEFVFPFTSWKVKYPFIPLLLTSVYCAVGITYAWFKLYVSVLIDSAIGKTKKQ
UniProt P07355, sequence (P07355 whole entry, looked up): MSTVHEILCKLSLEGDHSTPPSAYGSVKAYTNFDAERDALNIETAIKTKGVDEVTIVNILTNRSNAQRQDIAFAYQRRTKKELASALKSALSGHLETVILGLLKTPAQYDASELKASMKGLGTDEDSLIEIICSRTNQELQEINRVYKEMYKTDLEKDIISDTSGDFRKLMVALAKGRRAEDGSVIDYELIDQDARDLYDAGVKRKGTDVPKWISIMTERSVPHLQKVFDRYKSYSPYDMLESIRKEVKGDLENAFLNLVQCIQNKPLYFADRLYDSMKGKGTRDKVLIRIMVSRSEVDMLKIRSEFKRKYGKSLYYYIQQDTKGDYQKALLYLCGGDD
UniProt O43182, sequence (O43182 whole entry, looked up): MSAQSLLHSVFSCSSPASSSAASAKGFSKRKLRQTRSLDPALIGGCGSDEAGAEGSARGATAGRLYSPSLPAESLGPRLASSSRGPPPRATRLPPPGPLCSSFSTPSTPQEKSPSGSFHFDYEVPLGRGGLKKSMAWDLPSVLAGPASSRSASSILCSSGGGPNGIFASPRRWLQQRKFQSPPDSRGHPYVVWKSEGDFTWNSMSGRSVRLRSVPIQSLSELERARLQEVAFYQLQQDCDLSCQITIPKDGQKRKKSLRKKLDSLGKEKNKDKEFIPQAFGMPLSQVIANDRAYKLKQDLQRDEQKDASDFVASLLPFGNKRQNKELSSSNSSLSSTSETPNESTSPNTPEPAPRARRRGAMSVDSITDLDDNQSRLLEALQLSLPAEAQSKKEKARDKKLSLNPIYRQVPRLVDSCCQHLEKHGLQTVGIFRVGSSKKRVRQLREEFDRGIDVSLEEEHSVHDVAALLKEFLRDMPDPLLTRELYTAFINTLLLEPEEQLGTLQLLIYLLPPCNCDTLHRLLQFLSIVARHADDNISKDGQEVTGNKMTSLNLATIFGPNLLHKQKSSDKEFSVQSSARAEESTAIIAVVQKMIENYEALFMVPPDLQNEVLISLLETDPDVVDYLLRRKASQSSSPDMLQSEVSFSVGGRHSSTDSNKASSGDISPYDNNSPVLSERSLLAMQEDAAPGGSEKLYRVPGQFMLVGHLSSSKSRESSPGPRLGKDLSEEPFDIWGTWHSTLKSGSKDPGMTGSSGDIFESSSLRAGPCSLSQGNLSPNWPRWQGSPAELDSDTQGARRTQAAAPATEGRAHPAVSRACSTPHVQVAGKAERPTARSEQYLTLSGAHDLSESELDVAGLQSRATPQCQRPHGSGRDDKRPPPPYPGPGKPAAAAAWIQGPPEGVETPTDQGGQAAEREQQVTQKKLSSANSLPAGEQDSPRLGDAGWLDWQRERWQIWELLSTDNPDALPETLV

Take ALG8 (UniProt Q9BVK2): the log2 fold change in the test with nilotinib is -0.007; in test [1], -0.008; in the test with dasatinib it was -0.051; in test [2], -0.077; in test [3], 0.02; in the test with quisinostat it was 0.019. The log2 fold change with tipifarnib is -0.165; in [4] it was 0.043; in test [5], -0.025; in test [6] it was -0.006; in test [7], -0.022; in the test with vorinostat, -0.05. Moreover, the log2 fold change was 0.063 with silmitasertib, -0.008 in test [8] and -0.007 in the test with entospletinib.
As for ABL2 (UniProt P42684), the log2 fold change is -0.084 with nilotinib; 0.157 in [1]; 0.067 with dasatinib; 0.091 in test [2]; 0.064 in test [3]; -0.16 in the test with quisinostat. The log2 fold change is -0.116 with tipifarnib; 0.103 in test [4]; -0.028 in [5]; -0.027 in test [6]; -0.093 in test [7]; -0.274 with vorinostat. Further, the log2 fold change with silmitasertib was 0.073; in test [8], -0.055; with entospletinib it was -0.05.
With ADD1 isoform 3 (UniProt P35611), the log2 fold change was 0.027 with nilotinib; -0.005 in test [1]; 0.007 with dasatinib; -0.017 in test [2]; -0.012 in test [3]; -0.016 with quisinostat. The log2 fold change in the test with tipifarnib is 0.019; in test [4], 0.007; in test [5], -0.015; in test [6] it was 0.011; in test [7], -0.024; with vorinostat, 0.048. Also, the log2 fold change with silmitasertib was -0.012; in [8] it was -0.022; with entospletinib, -0.014.
Take ARAF (UniProt P10398): the log2 fold change is -0.005 with nilotinib; 0.018 in test [1]; 0.16 with dasatinib; 0.022 in [2]; 0.02 in [3]; -0.069 in the test with quisinostat. For the same target, the log2 fold change in the test with tipifarnib is -0.023; in [4] it was 0.011; in test [5] it was 0.018; in test [6], -0.012; in test [7], -0.072; with vorinostat, -0.487 (active). The results for the log2 fold change (in the test with silmitasertib; in test [8]; in the test with entospletinib) were -0.023, 0.019 and -0.011, respectively.
For the target ALDH18A1 (UniProt P54886), the log2 fold change with nilotinib is 0; in [1] it was -0.023; with dasatinib it was -0.027; in test [2] it was -0.004; in test [3], 0.007; with quisinostat, -0.06. The log2 fold change with tipifarnib is -0.001; in test [4], 0.025; in [5] it was 0.023; in [6] it was -0.019; in test [7], 0.023; in the test with vorinostat it was -0.401 (active). Also, the log2 fold change with silmitasertib is 0.023; in test [8], -0.015; with entospletinib, 0.022.
With ALDH2 (UniProt P05091), the log2 fold change was 0.028 with nilotinib; -0.017 in test [1]; 0.014 in the test with dasatinib; -0.013 in [2]; 0.001 in [3]; 0.121 in the test with quisinostat. The log2 fold change was 0.039 in the test with tipifarnib; 0.001 in test [4]; 0.016 in [5]; -0.003 in [6]; -0.068 in [7]; 0.627 (active) with vorinostat. For the same target, the log2 fold change with silmitasertib is 0.009; in test [8], 0.019; with entospletinib, -0.009.
As for ANXA2 isoform 2 (UniProt P07355), the log2 fold change with nilotinib was 0.035; in test [1], -0.016; in the test with dasatinib, 0.048; in [2], 0.003; in test [3], -0.017; with quisinostat, 0.064. Moreover, the log2 fold change with tipifarnib was 0.016; in [4], -0.018; in [5], -0.015; in test [6], 0.022; in [7], -0.015; with vorinostat, 0.023. For the same target, the log2 fold change with silmitasertib is -0.015; in [8], 0.003; with entospletinib it was 0.016.
On to ARHGAP25 isoform 4 (UniProt P42331), for which the log2 fold change with nilotinib was -0.037; in [1], 0.039; in the test with dasatinib it was -0.039; in test [2], 0.022; in test [3], 0.008; in the test with quisinostat it was -0.115. The log2 fold change with tipifarnib was -0.016; in test [4], 0.017; in test [5], 0.028; in test [6] it was -0.009; in [7], 0.027; with vorinostat, -0.377 (active). Also, the log2 fold change with silmitasertib is 0.011; in test [8] it was -0.038; with entospletinib it was 0.009.
For the target AKT1 (UniProt P31749), the log2 fold change with nilotinib was -0.05; in [1] it was 0.012; with dasatinib, -0.014; in [2] it was -0.01; in test [3], 0.001; with quisinostat, -0.1. Moreover, the log2 fold change in the test with tipifarnib is 0.025; in [4], 0; in [5], -0.007; in test [6], 0.669 (active); in [7], -0.051; with vorinostat, -0.192. The log2 fold change in the test with silmitasertib was -0.012; in test [8], -0.024; with entospletinib it was -0.005.
Take ARHGAP6 (UniProt O43182): the log2 fold change in the test with nilotinib is -0.003; in test [1], -0.014; with dasatinib, -0.102; in test [2], 0; in test [3] it was 0.052; with quisinostat, -0.019. Moreover, the log2 fold change in the test with tipifarnib is 0.02; in test [4], 0.034; in test [5], -0.025; in test [6], -0.039; in test [7], 0.058; in the test with vorinostat, -0.346 (active). Besides, the log2 fold change with silmitasertib is 0.089; in test [8], 0.025; with entospletinib, 0.004.
